An excerpt weighted towards active compounds, which were near 19% of everything screened.
Giardia kill – Small Molecules that selectively kill Giardia lamblia: qHTS; Giardia lamblia trophozoite viability; activity change, % at 7.66 µM, hits read low; 0.15% of 340,000 active; AID 540267, 2011; in the data active means activity change below about -80%; inconclusive means between about -30% and that limit;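 further: parasites exposed to compound for two days anaerobically before the ATP read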
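Viability, read as ATP luminescence: trophozoites at 100 cells/well, compound added, 48 hrs anaerobic at 37 deg C, then 15-30 min room-temperature development before reading.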
DT40 TDP1 CPT – qHTS for Inhibitors of human tyrosyl-DNA phosphodiesterase 1 (TDP1): qHTS in cells in presence of CPT. chicken DT40 Tdp1-/-;hTDP1 cells + 20 nM CPT, ATP luminescence, 48 h. Potency, µM (highest dose often 46.2 µM), for inactives: at the top dose activity change, negative = growth inhibition, most hits filed as inhibitors. 12% of 420,000 active. AID 686979, 2013; further: potency means the concentration at half of the fitted maximal effect; nearly all actives have a fitted effect of over 55% in size
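Cell growth measured by CellTiter-Glo luminescence after a minimum 48 h, 37 C compound exposure with 20 nM CPT in Tdp1-knockout DT40 cells stably expressing hTDP1, seeded 400/well; qHTS titration format.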
IL1B secr inh – qHTS for Inhibitors of Inflammasome Signaling: IL-1-beta AlphaLISA Primary Screen. THP-1 LPS/ATP IL-1B secretion, AlphaLISA, 16 h; hits give low values. activity change, % at 57.5 µM. 4.7% of 360,000 active. AID 743279, 2014; in the data active means activity change below about -50%; inconclusive means mostly about -30% to -49%
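Secreted IL-1B measured by AlphaLISA bead assay after 16 h compound exposure of THP-1 cells; compounds (final up to 57.5 uM) added 1 h before LPS (250 ng/mL) and ATP (1.25 mM) stimulation; lower signal means less secretion.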
TDP1 cell noCPT – qHTS for Inhibitors of human tyrosyl-DNA phosphodiesterase 1 (TDP1): qHTS in cells in absence of CPT; DT40 Tdp1-/- hTDP1 cells, no CPT, ATP luminescence, 48 h; Potency, µM (titrated, usually from 46.2 µM), inactives show at the highest dose activity change, negative = growth inhibition, actives largely listed as inhibitors; 15% of 420,000 active; AID 686978, 2013; further: potency means the concentration at half of the fitted maximal effect; nearly all actives have a fitted effect of over 55% in size
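Camptothecin absent (DMSO only). Human TDP1-complemented DT40 knockout cells, 400 cells/well, 37 °C for minimum 48 hr; ATP measured via CellTiter-Glo, 30 min dark incubation, luminescence.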
ELG1 repair inh – qHTS screen for small molecules that inhibit ELG1-dependent DNA repair in human embryonic kidney (HEK293T) cells expressing luciferase-tagged ELG1; HEK293T ELG1-luciferase reporter, luminescence, 16 h; DNA damage induced by 5-fluorouridine; Potency, µM (titrated, usually from 46.1 µM), for the others: top-dose activity change, negative = inhibition, hits mostly inhibitors; 2.3% of 330,000 active; AID 504467, 2011; further: potency means the concentration at half of the fitted maximal effect; nearly all actives have a fitted effect of over 55% in size
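Luminescence from the luciferase reporter, measured 30 min after ONE-Glo reagent at room temperature, was the read-out. Beforehand, 2,000 cells per well were exposed for 16 hr at 37 °C to 5-fluorouridine together with compound or vehicle.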
TDP1 inh – qHTS Assay for Inhibitors of Tyrosyl-DNA Phosphodiesterase (TDP1). Tyrosyl-DNA phosphodiesterase 1 (Homo sapiens), Q9NUW8. 0.28% of 350,000 active. Potency, µM (series often up to 130 µM), inactives show top-dose activity change, negative = inhibition, usual class: inhibitors. recombinant TDP1, AlphaScreen DNA substrate cleavage; further: potency means the concentration at half of the fitted maximal effect; nearly all actives have a fitted effect of over 40% in size
Target sequence (Q9NUW8 whole entry, looked up): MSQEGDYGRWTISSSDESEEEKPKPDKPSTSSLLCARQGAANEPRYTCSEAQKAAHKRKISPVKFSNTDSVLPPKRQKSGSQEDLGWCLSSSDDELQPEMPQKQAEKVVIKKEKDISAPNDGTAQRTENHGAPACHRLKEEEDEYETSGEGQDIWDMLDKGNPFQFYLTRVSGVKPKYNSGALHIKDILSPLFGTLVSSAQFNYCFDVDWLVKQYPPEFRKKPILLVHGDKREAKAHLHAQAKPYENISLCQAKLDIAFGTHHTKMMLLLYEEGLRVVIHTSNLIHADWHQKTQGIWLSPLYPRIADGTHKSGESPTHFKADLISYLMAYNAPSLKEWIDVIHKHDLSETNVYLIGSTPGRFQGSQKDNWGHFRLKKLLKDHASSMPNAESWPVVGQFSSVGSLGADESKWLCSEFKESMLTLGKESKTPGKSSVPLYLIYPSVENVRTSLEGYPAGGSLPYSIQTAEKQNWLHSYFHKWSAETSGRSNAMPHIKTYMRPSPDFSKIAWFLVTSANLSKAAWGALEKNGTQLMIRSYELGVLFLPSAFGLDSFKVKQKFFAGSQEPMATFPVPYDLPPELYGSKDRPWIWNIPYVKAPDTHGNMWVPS
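Recombinant E. coli-expressed Tdp1 (1 nM) preincubated with compound 15 min at RT, then 5'-biotin/3'-phosphotyrosine-FITC DNA substrate (15 nM) added for 5 min. AlphaScreen beads (10 ug/ml) added, 10 min RT; tyrosine-FITC cleavage read as signal loss.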
The depositor's hits bear a star; [ ] = dose if it differs, or a comment. Unless noted, the call rests on the fitted dose curve; in most records, active means well fitted curve in the direction sought with a large enough effect; inconclusive means small, poorly fitted or top-dose-only effect, or another doubt; inactive means no such curve, though single readings can be large; an effect the other way counts as inactive or inconclusive. On the % scale 0 is the no-effect control and ±100 the full control effect.

Cc1cc(C)c2nc(N(Cc3cccnc3)C(=O)CCS(=O)(=O)c3ccccc3)sc2c1 was read as Giardia kill 7, DT40 TDP1 CPT 4.6µM*, TDP1 cell noCPT 4.6µM* and TDP1 inh 5%.
Screening NS(=O)(=O)c1cc(C(=O)OCC(=O)Nc2ccc(Cl)cc2[N+](=O)[O-])ccc1Cl returned Giardia kill -3, DT40 TDP1 CPT -8%, IL1B secr inh 72, TDP1 cell noCPT -6%, ELG1 repair inh -11% and TDP1 inh 9%.
For Cc1[nH]c2ccccc2c1/C=N/Nc1nc(N2CCCCC2)nc(N2CCCCC2)n1 the results were Giardia kill inconclusive, DT40 TDP1 CPT inconclusive, IL1B secr inh inactive, TDP1 cell noCPT inconclusive, ELG1 repair inh -2% and TDP1 inh 7%.
Screening COc1ccc2c(c1)OC[C@H]1[C@H]2N2C(=O)CN(Cc3ccccc3)C(=O)[C@@]2(C)[C@H]1c1ccccc1 returned Giardia kill -15, DT40 TDP1 CPT 18µM*, IL1B secr inh -54* and TDP1 cell noCPT inconclusive.
For Cc1cc(C)c(NC(=O)Cn2c(=O)n(Cc3ccc(C(=O)NCc4ccc5c(c4)OCO5)cc3)c(=O)c3ccccc32)c(C)c1 the results were DT40 TDP1 CPT 6.5µM*, TDP1 cell noCPT 7.3µM* and TDP1 inh 5%.
Cc1cccc(-c2nn(-c3ccccc3)cc2CNCCO)c1 was read as Giardia kill 17, DT40 TDP1 CPT inconclusive, TDP1 cell noCPT 13µM* and TDP1 inh 2%.
Screening CCc1nc2c(OCc3cccc(Cl)c3)cccn2c1N(C)C(=O)CC(C)C returned DT40 TDP1 CPT inconclusive, IL1B secr inh 2 and TDP1 cell noCPT 21µM*.
For O=C(c1ccc2oc(CCCc3ccccc3)nc2c1)N1CCCC1 the results were Giardia kill 7, DT40 TDP1 CPT 16µM*, IL1B secr inh -4, TDP1 cell noCPT inconclusive, ELG1 repair inh inconclusive and TDP1 inh 4%.
Cc1cc(C)nc(/N=C(\N)Nc2ccc(OCCC(C)C)cc2)n1 was read as Giardia kill 12, DT40 TDP1 CPT 9.2µM*, IL1B secr inh -98*, TDP1 cell noCPT 12µM*, ELG1 repair inh -15% and TDP1 inh 1%.
`Cc1cc(C)cc(Cn2c3ccc(NC(=O)NCCc4cccs4)cc3c(=O)n2C)c1` gave DT40 TDP1 CPT 16µM*, IL1B secr inh 0 and TDP1 cell noCPT inconclusive.
`COc1ccc(C2NC(=O)c3ccccc3N2)cc1OC` (stereo not given) gave Giardia kill -1, DT40 TDP1 CPT -21%, IL1B secr inh 3, TDP1 cell noCPT -21%, ELG1 repair inh inconclusive and TDP1 inh 4%.
Screening CC(=O)c1ccc(Nc2nc(N3CCOCC3)nc(N3CCOCC3)n2)cc1 returned Giardia kill -17, DT40 TDP1 CPT inconclusive, IL1B secr inh -54*, TDP1 cell noCPT -20%, ELG1 repair inh -24% and TDP1 inh 4%.
For CCCCC(CC)CCC(CC(C)C)OS(=O)(=O)O (stereo not given) the results were DT40 TDP1 CPT 8% and TDP1 cell noCPT 1%.
Screening COc1ccc(NC(=O)CSc2nc(-c3ccc(OC)cc3)[nH]c2-c2ccc(OC)cc2)cc1 returned DT40 TDP1 CPT inconclusive, TDP1 cell noCPT inconclusive and TDP1 inh 5%.
For O=[N+]([O-])c1ccccc1C=NN1CCCCCC1 the results were Giardia kill 9, DT40 TDP1 CPT -29%, IL1B secr inh -16 and TDP1 cell noCPT inconclusive.
`CCn1c2ccccc2c2nc3ccccc3nc21` gave Giardia kill -10, DT40 TDP1 CPT inconclusive, IL1B secr inh -12, TDP1 cell noCPT 18µM*, ELG1 repair inh -1% and TDP1 inh -8%.
Screening NS(=O)(=O)c1ccc(CCNC(=O)COC(=O)/C=C/c2cc(Br)ccc2F)cc1 returned Giardia kill 1, DT40 TDP1 CPT inconclusive, IL1B secr inh -28, TDP1 cell noCPT inconclusive, ELG1 repair inh -8% and TDP1 inh -3%.
For CN1CCN(C(=S)c2cn(Cc3cccc(F)c3)c3ccccc23)CC1 the results were Giardia kill 11, DT40 TDP1 CPT inconclusive, IL1B secr inh 1, TDP1 cell noCPT 21µM*, ELG1 repair inh 6% and TDP1 inh 8%.
CCN1CCN(CCCOc2ccccc2-c2ccccc2)CC1 was read as Giardia kill 6, DT40 TDP1 CPT inconclusive, IL1B secr inh -5, TDP1 cell noCPT inconclusive, ELG1 repair inh 5% and TDP1 inh 5%.
For C[C@]12CCC(=O)C=C1CC[C@@H]1[C@@H]2CC[C@@]2(C)[C@H]1CC[C@@]21CCC(=O)O1 the results were Giardia kill -27, DT40 TDP1 CPT inconclusive, IL1B secr inh -13, TDP1 cell noCPT 9.2µM* and ELG1 repair inh -13%.
For Cc1ccc(/C=N/N=C2/NC(=O)C(CC(=O)N3CCOCC3)S2)cc1 (stereo not given) the results were Giardia kill 19, DT40 TDP1 CPT 4%, IL1B secr inh 16, TDP1 cell noCPT 3%, ELG1 repair inh 7% and TDP1 inh 3%.
Screening CCCCCCCCN1C(=O)[C@H](CC(=O)N2CCOCC2)C[C@@]2(C(=O)OC)CC(C)(C)CC=C12 returned DT40 TDP1 CPT 21µM*, IL1B secr inh inconclusive and TDP1 cell noCPT 18µM*.
CN(C(=O)c1ccc2c(=O)n3c(nc2c1)CCCCC3)c1ccccc1F was read as Giardia kill 0, DT40 TDP1 CPT -15%, IL1B secr inh 28, TDP1 cell noCPT 6%, ELG1 repair inh -20% and TDP1 inh 4%.
`CC(Sc1nnc(CN2CCCC2)n1Cc1ccccc1)C(=O)Nc1ccc(F)c(F)c1F` (stereo not given) gave Giardia kill -13, DT40 TDP1 CPT inconclusive, IL1B secr inh inconclusive and TDP1 cell noCPT inconclusive.
`COC(=O)c1ccc(COc2ccc(/C=C(\C#N)c3nc4ccccc4[nH]3)cc2OC)o1` gave Giardia kill 17, DT40 TDP1 CPT 7.3µM*, IL1B secr inh 0, TDP1 cell noCPT 5.8µM* and ELG1 repair inh -3%.
For O=C(Nc1ccccc1O)/C(=C\c1ccccc1)NC(=O)c1ccccc1 the results were Giardia kill 3, DT40 TDP1 CPT -3%, IL1B secr inh 9, TDP1 cell noCPT 12%, ELG1 repair inh -12% and TDP1 inh -3%.

Assay outcomes (PubChem)
